# Assay results published in the supplement of paper PMC12282887.
# ± gives the standard deviation of the averaged measurements.
# What was measured:
# Test in all cases: promoter activity interaction Z-score (Lux/OD deviation from empty-vector control); higher = stronger promoter induction by the compound
# [1] = tested on: E. coli BW25113 acrABp lux reporter
# Summary of the method: (§1)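 Low-copy luxCDABE promoter reporters were carried by E. coli BW25113, either wild type or lacking one of three genes, grown in 40 µl LB Lennox in 384-well plates at 37°C. Each compound was run at four 1:2 dilutions in biological duplicates, with OD600 and luminescence read every 30 min for 12 h. Integration used 0–8 h for wild type and 1–9 h for deletion strains, and wells under 10% of the median growth value were removed. Luminescence normalised to growth was fitted against a control, and the Z-transformed residual is the score.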
# [2] = tested on: E. coli BW25113 ompFp lux reporter
# Summary of the method: as §1
# [3] = tested on: E. coli BW25113 robp lux reporter
# Summary of the method: as §1
# [4] = tested on: E. coli BW25113 soxSp lux reporter
# Summary of the method: as §1
# [5] = tested on: E. coli BW25113 tolCp lux reporter
# Summary of the method: as §1
# [6] = 0.038 µg/ml, genetic background: wild type
# [7] = 0.038 µg/ml, genetic background: ΔmarA
# [8] = 0.038 µg/ml, genetic background: Δrob
# [9] = 0.038 µg/ml, genetic background: ΔsoxS
# [10] = 0.076 µg/ml, genetic background: wild type
# [11] = 0.076 µg/ml, genetic background: ΔmarA
# [12] = 0.076 µg/ml, genetic background: Δrob
# [13] = 0.076 µg/ml, genetic background: ΔsoxS
# [14] = 0.15 µg/ml, genetic background: wild type
# [15] = 0.15 µg/ml, genetic background: ΔmarA
# [16] = 0.15 µg/ml, genetic background: Δrob
# [17] = 0.15 µg/ml, genetic background: ΔsoxS
# [18] = 0.3 µg/ml, genetic background: wild type
# [19] = 0.3 µg/ml, genetic background: ΔmarA
# [20] = 0.3 µg/ml, genetic background: Δrob
# [21] = 0.3 µg/ml, genetic background: ΔsoxS
structure (smiles),measurement,setting,value
Cc1c(N)nc([C@H](CC(N)=O)NC[C@H](N)C(N)=O)nc1C(=O)N[C@H](C(=O)N[C@H](C)[C@@H](O)[C@H](C)C(=O)N[C@H](C(=O)NCCc1nc(-c2nc(C(=O)NCCC[S+](C)C)cs2)cs1)[C@@H](C)O)[C@@H](OC1OC(CO)C(O)C(O)C1OC1OC(CO)C(O)C(OC(N)=O)C1O)c1cnc[nH]1 (some centres not stated) [Bleomycin],promoter activity interaction Z-score,[1]; [6],-0.161 ± 0.17
same,promoter activity interaction Z-score,[1]; [7],-0.308 ± 0.65
same,promoter activity interaction Z-score,[1]; [8],0.154 ± 0.043
same,promoter activity interaction Z-score,[1]; [9],-0.147 ± 0.084
same,promoter activity interaction Z-score,[1]; [10],0.266 ± 0.09
same,promoter activity interaction Z-score,[1]; [11],0.659 ± 0.35
same,promoter activity interaction Z-score,[1]; [12],0.241 ± 0.055
same,promoter activity interaction Z-score,[1]; [13],0.604 ± 0.2
same,promoter activity interaction Z-score,[1]; [14],0.326 ± 0.0054
same,promoter activity interaction Z-score,[1]; [15],1.11 ± 0.37
same,promoter activity interaction Z-score,[1]; [16],0.351 ± 0.064
same,promoter activity interaction Z-score,[1]; [17],0.996 ± 0.83
same,promoter activity interaction Z-score,[1]; [18],2.43
same,promoter activity interaction Z-score,[2]; [6],-0.37 ± 0.33
same,promoter activity interaction Z-score,[2]; [7],-0.165 ± 0.44
same,promoter activity interaction Z-score,[2]; [8],0.0421 ± 0.23
same,promoter activity interaction Z-score,[2]; [9],-0.165 ± 0.021
same,promoter activity interaction Z-score,[2]; [10],0.414 ± 0.11
same,promoter activity interaction Z-score,[2]; [11],0.695 ± 0.073
same,promoter activity interaction Z-score,[2]; [12],0.642 ± 1
same,promoter activity interaction Z-score,[2]; [13],1.16 ± 0.21
same,promoter activity interaction Z-score,[2]; [14],0.0111 ± 0.27
same,promoter activity interaction Z-score,[2]; [15],1.52 ± 0.35
same,promoter activity interaction Z-score,[2]; [16],1.13 ± 1.2
same,promoter activity interaction Z-score,[2]; [17],0.608 ± 0.26
same,promoter activity interaction Z-score,[2]; [18],1.05
same,promoter activity interaction Z-score,[3]; [6],-0.227 ± 0.48
same,promoter activity interaction Z-score,[3]; [7],-0.244 ± 0.084
same,promoter activity interaction Z-score,[3]; [8],0.0423 ± 0.14
same,promoter activity interaction Z-score,[3]; [9],0.189 ± 0.027
same,promoter activity interaction Z-score,[3]; [10],0.47 ± 0.17
same,promoter activity interaction Z-score,[3]; [11],0.568 ± 0.18
same,promoter activity interaction Z-score,[3]; [12],-0.134 ± 0.47
same,promoter activity interaction Z-score,[3]; [13],0.996 ± 0.081
same,promoter activity interaction Z-score,[3]; [14],-0.644 ± 0.27
same,promoter activity interaction Z-score,[3]; [15],0.509 ± 0.081
same,promoter activity interaction Z-score,[3]; [16],-0.728 ± 0.72
same,promoter activity interaction Z-score,[3]; [17],-0.1 ± 0.21
same,promoter activity interaction Z-score,[3]; [18],0.543 ± 1.9
same,promoter activity interaction Z-score,[3]; [19],0.142
same,promoter activity interaction Z-score,[4]; [6],-0.0441 ± 0.22
same,promoter activity interaction Z-score,[4]; [7],0.0426 ± 0.088
same,promoter activity interaction Z-score,[4]; [8],0.0195 ± 0.2
same,promoter activity interaction Z-score,[4]; [9],0.0402 ± 0.048
same,promoter activity interaction Z-score,[4]; [10],0.138 ± 0.019
same,promoter activity interaction Z-score,[4]; [11],0.214 ± 0.083
same,promoter activity interaction Z-score,[4]; [12],-0.00506 ± 0.02
same,promoter activity interaction Z-score,[4]; [13],0.485 ± 0.32
same,promoter activity interaction Z-score,[4]; [14],-0.0277 ± 0.085
same,promoter activity interaction Z-score,[4]; [15],0.277 ± 0.053
same,promoter activity interaction Z-score,[4]; [16],0.343 ± 0.13
same,promoter activity interaction Z-score,[4]; [17],0.655 ± 0.09
same,promoter activity interaction Z-score,[4]; [18],0.33 ± 0.25
same,promoter activity interaction Z-score,[4]; [19],0.209 ± 0.081
same,promoter activity interaction Z-score,[4]; [20],0.169 ± 0.11
same,promoter activity interaction Z-score,[4]; [21],0.215
same,promoter activity interaction Z-score,[5]; [6],-0.575 ± 0.29
same,promoter activity interaction Z-score,[5]; [7],-0.641 ± 1.1
same,promoter activity interaction Z-score,[5]; [8],-0.352 ± 0.023
same,promoter activity interaction Z-score,[5]; [9],-0.761 ± 0.52
same,promoter activity interaction Z-score,[5]; [10],0.286 ± 0.074
same,promoter activity interaction Z-score,[5]; [11],-0.211 ± 0.3
same,promoter activity interaction Z-score,[5]; [12],-0.79 ± 0.62
same,promoter activity interaction Z-score,[5]; [13],0.828 ± 0.64
same,promoter activity interaction Z-score,[5]; [14],-0.851 ± 0.45
same,promoter activity interaction Z-score,[5]; [15],0.213 ± 1.1
same,promoter activity interaction Z-score,[5]; [16],0.777 ± 1.4
same,promoter activity interaction Z-score,[5]; [17],0.0492 ± 0.52
same,promoter activity interaction Z-score,[5]; [18],0.571 ± 0.23
same,promoter activity interaction Z-score,[5]; [19],0.356
same,promoter activity interaction Z-score,[5]; [20],-0.851 ± 0.56
same,promoter activity interaction Z-score,[5]; [21],1.73 ± 0.26
